Experimental data published in PubChem BioAssay (NCI).
About 83,000 compounds went through this panel and 20% of them were active in at least one assay; those are over-represented in the sample as a whole.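 Single-concentration screen, 48 h exposure, 96-well plates. Endpoint: percent growth. Below 10 = active.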

Legend:
Assay in all cases: NCI-60 one-dose screen, 48 h (100 = growth as untreated, 0 = no growth, -100 = all killed)
Conditions in all cases: 10 µM unless noted
SR leukemia = tested on: SR leukemia
RPMI-8226 leukemia = tested on: RPMI-8226 leukemia
OVCAR-8 ovarian = tested on: OVCAR-8 ovarian
OVCAR-5 ovarian = tested on: OVCAR-5 ovarian
OVCAR-4 ovarian = tested on: OVCAR-4 ovarian
SK-OV-3 ovarian = tested on: SK-OV-3 ovarian
IGROV1 ovarian = tested on: IGROV1 ovarian
OVCAR-3 ovarian = tested on: OVCAR-3 ovarian
NCI/ADR-RES ovarian = tested on: NCI/ADR-RES ovarian
T-47D breast = tested on: T-47D breast
MDA-MB-435 melanoma = tested on: MDA-MB-435 melanoma
SW-620 colon = tested on: SW-620 colon
MCF7 breast = tested on: MCF7 breast
HCT-116 colon = tested on: HCT-116 colon
HCC-2998 colon = tested on: HCC-2998 colon
KM12 colon = tested on: KM12 colon
HS 578T breast = tested on: HS 578T breast
BT-549 breast = tested on: BT-549 breast

Measured: growth

O=C(O)CCCCCNC(=O)OCc1ccccc1
inactive: SR leukemia 98% | RPMI-8226 leukemia 81.5% | OVCAR-8 ovarian 112% | OVCAR-5 ovarian 97.7% | OVCAR-4 ovarian 98.5% | SK-OV-3 ovarian 106% | IGROV1 ovarian 93.9% | OVCAR-3 ovarian 104% | NCI/ADR-RES ovarian 110% | T-47D breast 97.6% | MDA-MB-435 melanoma 99.8% | SW-620 colon 95.2% | MCF7 breast 93.6% | HCT-116 colon 92.9% | HCC-2998 colon 105% | KM12 colon 101%

Cc1ccc([N+](=O)[O-])c(C)n1
inactive: SR leukemia 106% | RPMI-8226 leukemia 99.4% | OVCAR-8 ovarian 98.4% | OVCAR-5 ovarian 83.5% | OVCAR-4 ovarian 99.1% | SK-OV-3 ovarian 106% | IGROV1 ovarian 95% | OVCAR-3 ovarian 107% | NCI/ADR-RES ovarian 115% | T-47D breast 102% | MDA-MB-435 melanoma 99.8% | SW-620 colon 99.5% | MCF7 breast 96.2% | HCT-116 colon 104% | HCC-2998 colon 103% | KM12 colon 107%

Cc1ccc(NC(=O)c2ccccc2Cl)cc1
inactive: SR leukemia 92.3% | RPMI-8226 leukemia 94.8% | OVCAR-8 ovarian 115% | OVCAR-5 ovarian 99.1% | OVCAR-4 ovarian 107% | SK-OV-3 ovarian 124% | IGROV1 ovarian 93.8% | OVCAR-3 ovarian 122% | NCI/ADR-RES ovarian 111% | T-47D breast 112% | MDA-MB-435 melanoma 109% | SW-620 colon 109% | MCF7 breast 99.4% | HCT-116 colon 114% | HCC-2998 colon 124% | KM12 colon 105%

CC1CCC(C)(C)c2ccccc21 (centres undefined)
inactive: SR leukemia 107% | RPMI-8226 leukemia 117% | OVCAR-8 ovarian 105% | OVCAR-5 ovarian 92.4% | OVCAR-4 ovarian 98.2% | SK-OV-3 ovarian 101% | IGROV1 ovarian 98.4% | HS 578T breast 105% | T-47D breast 91.1% | BT-549 breast 105% | MDA-MB-435 melanoma 105% | SW-620 colon 115% | MCF7 breast 91.4% | HCT-116 colon 95.9% | HCC-2998 colon 96.9%

C=CCN1CCCC1=O
inactive: SR leukemia 90.2% | RPMI-8226 leukemia 96.6% | OVCAR-8 ovarian 110% | OVCAR-5 ovarian 124% | OVCAR-4 ovarian 94.8% | SK-OV-3 ovarian 92.9% | IGROV1 ovarian 114% | OVCAR-3 ovarian 128% | NCI/ADR-RES ovarian 110% | T-47D breast 100% | MDA-MB-435 melanoma 101% | SW-620 colon 102% | MCF7 breast 99.6% | HCT-116 colon 106% | HCC-2998 colon 128% | KM12 colon 110%

OCCc1ccc(Cl)cc1
inactive: SR leukemia 94.6% | RPMI-8226 leukemia 101% | OVCAR-8 ovarian 98.7% | OVCAR-5 ovarian 97.8% | OVCAR-4 ovarian 103% | SK-OV-3 ovarian 100% | IGROV1 ovarian 104% | HS 578T breast 95% | NCI/ADR-RES ovarian 107% | MDA-MB-435 melanoma 92.3% | SW-620 colon 105% | MCF7 breast 93.7% | HCT-116 colon 101% | HCC-2998 colon 110% | KM12 colon 88.9%

CCOc1ccc(C(=O)O)cc1
inactive: SR leukemia 99.4% | RPMI-8226 leukemia 103% | OVCAR-8 ovarian 106% | OVCAR-5 ovarian 105% | OVCAR-4 ovarian 103% | SK-OV-3 ovarian 98.8% | IGROV1 ovarian 113% | OVCAR-3 ovarian 115% | T-47D breast 100% | BT-549 breast 96.7% | MDA-MB-435 melanoma 104% | SW-620 colon 99.7% | MCF7 breast 94% | HCT-116 colon 99% | HCC-2998 colon 104% | KM12 colon 112%

COc1c(CNC(=O)CCl)cc2[nH]c(C)cc2c1CNC(=O)CCl
inactive: SR leukemia 34.9% | RPMI-8226 leukemia 58.5% | OVCAR-8 ovarian 53% | OVCAR-5 ovarian 96.7% | OVCAR-4 ovarian 45.3% | SK-OV-3 ovarian 70.3% | IGROV1 ovarian 33.8% | NCI/ADR-RES ovarian 118% | T-47D breast 59.2% | BT-549 breast 58.9% | MDA-MB-435 melanoma 50.4% | SW-620 colon 55.1% | MCF7 breast 36% | HCT-116 colon 41.7% | KM12 colon 59.2%

NC(CO)(CO)c1ccccc1
inactive: SR leukemia 96.7% | RPMI-8226 leukemia 94.2% | OVCAR-8 ovarian 103% | OVCAR-5 ovarian 101% | OVCAR-4 ovarian 104% | SK-OV-3 ovarian 105% | IGROV1 ovarian 104% | HS 578T breast 95.5% | NCI/ADR-RES ovarian 111% | T-47D breast 99.7% | MDA-MB-435 melanoma 98.4% | SW-620 colon 96.9% | MCF7 breast 95.9% | HCT-116 colon 101% | HCC-2998 colon 110% | KM12 colon 94.5%

CCN(CC)CCN1CNC(=S)NC1
inactive: SR leukemia 96.4% | RPMI-8226 leukemia 99.2% | OVCAR-8 ovarian 112% | OVCAR-5 ovarian 107% | OVCAR-4 ovarian 109% | SK-OV-3 ovarian 108% | IGROV1 ovarian 113% | HS 578T breast 105% | NCI/ADR-RES ovarian 106% | T-47D breast 94.5% | BT-549 breast 102% | MDA-MB-435 melanoma 109% | SW-620 colon 107% | MCF7 breast 98.4% | HCT-116 colon 103% | HCC-2998 colon 109% | KM12 colon 98.7%

c1ccc2[nH]c(Cc3nc4ccccc4[nH]3)nc2c1
inactive: IGROV1 ovarian 92.2%
